The record followed here is PubChem BioAssay (NCATS).

Results filed as inconclusive are left out. Active and inactive are the calls of the source. Unless noted, calls follow the shape of the dose curve; as a rule, active = well fitted inhibition curve with a large enough effect; inconclusive = small, poorly fitted or top-dose-only effect; inactive = flat fitted curve, though single readings scatter.

The nature of test [1]: S16 Schwann cell PMP22 intronic element beta-lactamase assay (AID 624044; calls by dose curve; also: nearly all actives have a fitted effect of over 15% in size). The settings on record: S16 rat Schwann cells, PMP22 element beta-lactamase FRET, 24 h; ratio activity, negative = inhibition: at 38.3 µM (top of the series) unless noted. Summed up: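 Rat S16 Schwann cells with beta-Lac driven by a PMP22 intronic element, compound-treated 24 h at 37 °C. LiveBLAzer FRET B/G read: 460 nm normalized to potassium clavulanate vs DMSO; 535 nm FRET as viability; concentration-effect curves classified.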

The next test concerns 3D7. Kind of test: qHTS profiling for inhibitors of Plasmodium falciparum proliferation (AID 504749). Also: nearly all actives have a fitted effect of over 60% in size. Also: potency is read from the fitted curve at half-maximal effect. The settings on record: P. falciparum in erythrocytes, SYBR Green DNA, 72 h; series mostly up to 28.7 µM. The procedure, abridged:
(§1)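 P. falciparum-infected erythrocytes (0.3% parasitemia, 2.5% hematocrit final) were exposed to compounds for 72 h at 37 C in 5% CO2, then lysed with SYBR Green buffer overnight at room temperature; parasite DNA fluorescence was normalized to artemisinin and DMSO controls.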

The subject of a further test is ATS95. The test is described as above. The settings on record: P. falciparum in erythrocytes, SYBR Green DNA, 72 h; series mostly up to 28.7 µM. The procedure, abridged: as §1
In another test the test system is CP185. The description is as above. The settings on record: P. falciparum in erythrocytes, SYBR Green DNA, 72 h; series mostly up to 28.7 µM. The procedure, abridged:
as §1

The next test relates to CP201. The test is described as above. The settings on record: P. falciparum in erythrocytes, SYBR Green DNA, 72 h; series mostly up to 28.7 µM. Summed up: as §1
A further test has as its system CP211. The description is as above. Conditions: P. falciparum in erythrocytes, SYBR Green DNA, 72 h; series mostly up to 28.7 µM. The procedure, abridged: as §1
For another test, the system named is CP217. The description is as above. The settings on record: P. falciparum in erythrocytes, SYBR Green DNA, 72 h; series mostly up to 28.7 µM. Summed up:
as §1

The test system of the next test is CP238. Described as above. The settings on record: P. falciparum in erythrocytes, SYBR Green DNA, 72 h; series mostly up to 28.7 µM. The procedure, abridged: as §1
For another test, the system named is CP252. The test is described as above. The settings on record: P. falciparum in erythrocytes, SYBR Green DNA, 72 h; series mostly up to 12.8 µM. Summed up:
as §1

Another test deals with CP256. Described as above. The settings on record: P. falciparum in erythrocytes, SYBR Green DNA, 72 h; series mostly up to 28.7 µM. Summed up: as §1
In another test the test system is CP266. The description is as above. The settings on record: P. falciparum in erythrocytes, SYBR Green DNA, 72 h; series mostly up to 12.8 µM. Summed up:
as §1

The test system of a further test is CP269. The description is as above. The settings on record: P. falciparum in erythrocytes, SYBR Green DNA, 72 h; series mostly up to 28.7 µM. The procedure, abridged:
as §1

The next test relates to CP297. Described as above. Conditions: P. falciparum in erythrocytes, SYBR Green DNA, 72 h; series mostly up to 28.7 µM. The procedure, abridged:
as §1

A further test relates to CP305. Described as above. Conditions: P. falciparum in erythrocytes, SYBR Green DNA, 72 h; series mostly up to 28.7 µM. Summed up:
as §1

A further test deals with CP315. Described as above. Conditions: P. falciparum in erythrocytes, SYBR Green DNA, 72 h; series mostly up to 28.7 µM. Summed up:
as §1

For another test, the system named is CP329. Described as above. Conditions: P. falciparum in erythrocytes, SYBR Green DNA, 72 h; series mostly up to 28.7 µM. Summed up:
as §1

The next test concerns DIV30. Described as above. The settings on record: P. falciparum in erythrocytes, SYBR Green DNA, 72 h; series mostly up to 28.7 µM. Summed up: as §1
Another test relates to ECU. The test is described as above. The settings on record: P. falciparum in erythrocytes, SYBR Green DNA, 72 h; series mostly up to 28.7 µM. Summed up:
as §1

For a further test, the system named is HB3. The description is as above. The settings on record: P. falciparum in erythrocytes, SYBR Green DNA, 72 h; series mostly up to 28.7 µM. Summed up:
as §1

Another test deals with N140. The description is as above. The settings on record: P. falciparum in erythrocytes, SYBR Green DNA, 72 h; series mostly up to 28.7 µM. The procedure, abridged: as §1

Consider `CN[C@@H](C)[C@H]1CC[C@@H](N)[C@@H](O[C@@H]2[C@@H](O)[C@@H](O[C@H]3OC[C@@](C)(O)[C@@H](NC)[C@@H]3O)[C@H](N)C[C@@H]2N)O1` (tested in a mixture with another compound), for which the Potency entry (in [1]; in the test on 3D7; in the test with ATS95; in the test on CP185; in the test on CP201; in the test with CP211) was “inactive” each time. Besides, the Potency entry in the test on CP217, in the test on CP238, in the test on CP252, in the test on CP256, in the test with CP266 and in the test on CP269 was “inactive” each time. The Potency result in the test on CP297, with CP305, in the test on CP315, in the test on CP329, in the test on DIV30 and in the test on ECU was “inactive” each time. In addition, the Potency entry with HB3 and in the test with N140 was “inactive” each time.
In the case of `CN(C)[C@@H]1C(=O)C(C(N)=O)=C(O)[C@]2(O)C(=O)C3=C(O)c4c(O)ccc(Cl)c4[C@](C)(O)[C@H]3C[C@@H]12`, the Potency entry (in test [1]; in the test with 3D7; in the test on ATS95; with CP185; in the test on CP201; in the test with CP211) was “inactive” each time. In addition, the Potency result in the test with CP217, in the test with CP238, in the test on CP252, with CP256, in the test on CP266 and with CP269 was “inactive” each time. Besides, the Potency entry in the test on CP297, in the test with CP305, with CP315, with CP329, in the test with DIV30 and in the test with ECU was “inactive” throughout. The Potency entry in the test with HB3 and in the test on N140 was “inactive” in each case.
With `CC1=C2[C@@H]3OC(=O)[C@@H](C)[C@@H]3CC[C@]2(C)C=CC1=O`, the Potency entry (in test [1]; in the test on 3D7; in the test with ATS95; in the test with CP201; with CP211; in the test on CP266) was “inactive” throughout. The Potency entry with CP269, in the test on CP297, in the test with CP305, in the test with CP315, in the test on CP329 and with DIV30 was “inactive” each time. The Potency result with ECU and with HB3 was “inactive” in each case.
On to `CN(C)C(=O)Oc1cc(OC(=O)N(C)C)cc([C@@H](O)CNC(C)(C)C)c1`, for which the Potency entry (in [1]; in the test on 3D7; in the test on ATS95; in the test on CP185; in the test on CP201; in the test on CP211) was “inactive” in each case. Besides, the Potency entry in the test on CP217, in the test with CP238, with CP252, with CP256, with CP266 and in the test on CP269 was “inactive” each time. The Potency entry with CP297, in the test on CP305, in the test with CP315, with CP329, with DIV30 and with ECU was “inactive” in each case. Moreover, the Potency result with HB3 and in the test on N140 was “inactive” each time.
For `CCN[C@]1(c2cccs2)CCCCC1=O`, the Potency entry (in [1]; with 3D7; with ATS95; in the test with CP185; with CP201; in the test with CP211) was “inactive” each time. Besides, the Potency entry in the test with CP217, with CP238, with CP252, in the test on CP256, in the test with CP266 and in the test on CP269 was “inactive” each time. Moreover, the Potency entry in the test on CP297, with CP305, in the test with CP315, in the test on CP329, in the test with DIV30 and in the test with ECU was “inactive” in each case. Besides, the Potency entry with HB3 and with N140 was “inactive” in each case.
For the compound `CC(C)N(CC[C@@](C(N)=O)(c1ccccc1)c1ccccn1)C(C)C`, the Potency result (in test [1]; in the test with 3D7; in the test with ATS95; in the test on CP185; in the test on CP201; in the test with CP211) was “inactive” each time. Besides, the Potency result in the test on CP217, in the test with CP238, with CP252, in the test on CP256, with CP266 and with CP269 was “inactive” throughout. The Potency result in the test with CP297, in the test on CP305, in the test on CP315, with CP329, in the test with DIV30 and in the test with ECU was “inactive” throughout. The Potency entry in the test with HB3 and in the test on N140 was “inactive” each time.
In the case of `Clc1ccc([C@@H](OCCN2CCCCC2)c2ccccc2)cc1`, the Potency entry (in test [1]; in the test with 3D7; in the test with CP185; with CP201; in the test with CP211; in the test on CP217) was “inactive” each time. Moreover, the Potency entry in the test with CP238, in the test on CP252, with CP256, with CP266, in the test on CP297 and in the test on CP315 was “inactive” throughout. Moreover, in the test on CP329, the Potency entry is “inactive”. For the same compound, the Potency is 7.94 µM (active) with HB3 and 3.98 µM (active) in the test on N140.
